TEAD-YAP block = TEAD-YAP interaction inhibition, primary screen, TEAD-YAP interaction inhibitor project, luminescence, HEK-TIYL cells. inhibition, % at 9.12 µM. 640,000 compounds, 1.4% hits. TEAD-Gal4/YAP UAS-luciferase luminescence. AID 1259422, 2018; in the data active means inhibition above about 32%
FBW7 activator = FBW7 E3 ligase activators, primary screen, biochemical, AlphaScreen, human; AlphaScreen FBW7–phospho-cyclin E peptide binding, activator screen; F-box/WD repeat-containing protein 7 (Homo sapiens), Q969H0; normalized activity (activation), % at 26.1 µM; 650,000 compounds, 0.13% hits; in the data active means normalized activity above about 1.9%;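 further: purified mutant Fbw7 with reduced substrate affinity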
GPR151 activ = activators of human GPR151, primary screen, cell-based, PathHunter beta-arrestin, luminescence; 650,000 compounds, 1% hits; activation, % at 11.2 µM; AID 1508602, 2020; PathHunter beta-arrestin GPR151 cells; G-protein coupled receptor 151 (Homo sapiens), Q8TDV0; in the data active means activation above about 4.9%
Target sequence (Q8TDV0 whole entry, looked up): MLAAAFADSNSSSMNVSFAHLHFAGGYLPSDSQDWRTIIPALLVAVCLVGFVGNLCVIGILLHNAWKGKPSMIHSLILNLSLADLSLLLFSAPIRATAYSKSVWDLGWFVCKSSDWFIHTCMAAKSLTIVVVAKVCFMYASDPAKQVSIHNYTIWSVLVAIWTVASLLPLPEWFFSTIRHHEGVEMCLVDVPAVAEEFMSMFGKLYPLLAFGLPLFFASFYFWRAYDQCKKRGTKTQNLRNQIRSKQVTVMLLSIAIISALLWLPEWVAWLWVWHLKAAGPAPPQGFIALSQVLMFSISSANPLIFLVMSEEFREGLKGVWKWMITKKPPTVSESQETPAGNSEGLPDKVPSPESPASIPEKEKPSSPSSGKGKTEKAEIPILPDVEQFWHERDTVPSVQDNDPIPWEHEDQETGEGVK
MITF primary = MITF inhibitors, primary screen, biochemical, AlphaScreen, human. AlphaScreen MITF homodimerization, bead proximity signal. inhibition, % at 2.6 µM. 650,000 compounds, 0.91% hits. AID 1259374, 2018; in the data active means inhibition above about 50%
MITF inh conf = MITF inhibitors, retest of hits, confirmation, biochemical, AlphaScreen, triplicate; 4,700 compounds, 16% hits; shares compounds with MITF primary; inhibition, % at 2.6 µM; AID 1259372, 2018; AlphaScreen MITF homodimerization, biotin/His-MITF beads;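 active means inhibition above a cutoff derived from the DMSO control wells, cut at about 28% in these data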;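 further: inhibitors lower the bead chemiluminescence by keeping MITF from dimerizing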
AS interf DR = AlphaScreen optical interference compounds, dose response, counter-screen, biochemical, HTS | AID 1259373, 2018 | IC50, µM | 480 compounds, 6% hits | AlphaScreen optical interference counterscreen, cell-free | shares compounds with MITF primary; call rule not given here
AlphaScreen intf2 = AlphaScreen optical interference compounds, counter-screen for MITF inhibitor project, biochemical, triplicate; shares compounds with MITF primary; LysRS AlphaScreen counterscreen, signal interference; inhibition, % at 2.6 µM; 4,700 compounds, 7.6% hits; AID 1259376, 2018;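 active means inhibition above a cutoff derived from the DMSO control wells, cut at about 30% in these data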
Each line names hits and unclear results; the compound was inactive in the other large screens (follow-up assays come after a bar, where shown); ! = not confirmed by another sample. A selection: hits, their analogues and other compounds. The true share with any hit is near 3.5%.

O=C(c1cccc(Cl)c1)N1CCN(Cc2cccc(F)c2)CC1	MITF primary 67 | MITF inh conf inactive | AlphaScreen intf2 inactive
CCCCn1c(SC(CC)C(=O)Nc2ccc3c(c2)OCO3)nc2ccsc2c1=O (stereo not given)	MITF primary 69 | MITF inh conf inactive | AlphaScreen intf2 inactive
O=C(CNCC1CCCO1)Nc1ccccc1N1CCCCC1 (stereo not given)	MITF primary 60.0 | MITF inh conf inactive | AlphaScreen intf2 inactive
Cc1cc(C(=O)N/N=C/c2c(O)ccc3cc([N+](=O)[O-])ccc23)n[nH]1	none
Cc1ccc(N(CN2CCCC2=O)C(=O)c2cccc3ccccc23)cc1Cl	none
COc1ccc(Cl)cc1C(=O)N/C(=C\c1cccc([N+](=O)[O-])c1)C(=O)Nc1cccc(F)c1	none
O=C(NCc1cccnc1)C1CCN(CC2CC=CCC2)CC1 (stereo not given)	MITF primary 63.1 | MITF inh conf inactive | AlphaScreen intf2 inactive
CN1CCC(=NNC(=O)c2c[nH]c3ccccc23)CC1	none
CCN1CCN(C(c2ccc(F)cc2)c2nnnn2Cc2ccc(OC)cc2)CC1 (stereo not given)	none
CCCNC(=O)c1cccc(Nc2ccc(N3CCOCC3)cc2)n1	none
Cc1nc(NCCCn2ccnc2)c2c(-c3cccs3)csc2n1	MITF primary 64 | MITF inh conf inactive | AlphaScreen intf2 inactive
O=C(CN1CCCC(c2ncncc2-c2ccncc2)C1)N1CCc2ccccc21 (stereo not given)	none
Cc1cc(C)n(C(=O)/C=C/c2ccc(Br)cc2)n1	MITF primary 55 | MITF inh conf inactive | AlphaScreen intf2 inactive
CCOC(=O)C1CCCN(Cc2ccc(OC)cc2)C1 (stereo not given)	MITF primary 52 | MITF inh conf inactive | AlphaScreen intf2 inactive
Cc1cc(C)n(/N=C/c2cccc(OCc3ccccc3)c2)c(=O)c1C#N	none
CC(C)C[C@@H]1NC(=O)[C@H]2CN(C(=O)NC3CCCCC3)CCN2C1=O	MITF primary 79.7 | MITF inh conf 75.0 | AS interf DR inactive | AlphaScreen intf2 inactive
O=C(COC(=O)c1ccc2c(c1Cl)C(=O)c1ccccc1C2=O)NCc1cccs1	none
CCCCS(=O)(=O)C1CCCCC1OC(=O)CCN1CCCCC1 (stereo not given)	MITF primary 51 | MITF inh conf inactive | AlphaScreen intf2 inactive
O=C1CCCN1CCn1cnc2c(NCc3nc4ccccc4[nH]3)nc(Nc3ccccc3)nc21	MITF primary 52 | MITF inh conf inactive | AlphaScreen intf2 inactive
Cc1cc(NC(=O)NC(=O)c2cccc(Cl)c2)n[nH]1	none
CCOC(=O)C(=O)Nc1nnc(C(C)C)s1	none
CC1(C)CC(=O)C2=C(C1)N(c1ccc([N+](=O)[O-])cc1)C(N)=C(C#N)C2c1ccc(C(C)(C)C)s1 (stereo not given)	none
NC(=O)C1CCCc2c1[nH]c1ccc(Cl)cc21 (stereo not given)	none
C=CC[C@@H]1/C=C(\C)C[C@H](C)C[C@H](OC)[C@H]2O[C@@](O)(C(=O)C(=O)N3CCCC[C@H]3C(=O)O[C@H](/C(C)=C/[C@@H]3CC[C@@H](O)[C@H](OC)C3)[C@H](C)[C@@H](O)CC1=O)[C@H](C)C[C@@H]2OC	MITF primary 111.3! | MITF inh conf 122.2 | AlphaScreen intf2 100.2
CCN1CCN(CCOc2ccc(C)cc2C)CC1	MITF primary 78.0 | MITF inh conf inactive | AlphaScreen intf2 inactive
CCC(C)(C)c1ccc(OCCOCCn2cncn2)c(Cl)c1	MITF primary 67 | MITF inh conf inactive | AlphaScreen intf2 inactive
COC(=O)c1ccc(/C=C2\SC(=O)N(NC(=O)c3ccc([N+](=O)[O-])cc3)C2=O)cc1	none
O=C(/C=C/c1ccco1)Nc1cccc(NC(=O)/C=C/c2ccco2)n1	MITF primary 82 | MITF inh conf 49 | AS interf DR inactive | AlphaScreen intf2 inactive
Cc1ccc(C)c(NC(=O)CNCC(C)(C)CN(C)C)c1	MITF primary 74 | MITF inh conf inactive | AlphaScreen intf2 inactive
Cc1cc(C(=O)N/N=C/c2cccc([N+](=O)[O-])c2)c2ccccc2n1	none
CCc1nnc(NC(=O)CCN2C(=O)C3C4C=CC(C4)C3C2=O)s1 (stereo not given)	none
Cc1ccc(-c2noc(C3CCCN(C(=O)C4CC4)C3)n2)o1 (stereo not given)	none
O=c1[nH]c2c(Cl)c(Cl)c(Cl)cc2o1 (tested in a mixture with another compound)	none
CCOc1cc(C=C2C(=O)NC(=O)NC2=O)ccc1OC	none
O=C(/C=C/c1cccs1)N1CCC(Cn2cnc3ccccc32)CC1	MITF primary 64.9 | MITF inh conf inactive | AlphaScreen intf2 inactive
CC(C)(C)c1cc(Cl)ccc1OCCn1ccnc1	MITF primary 73.8 | MITF inh conf inactive | AlphaScreen intf2 inactive
O=C(Nc1nnc(-c2cccs2)s1)c1ccccc1Cl	none
Cc1ccc(CNC(=O)c2cnc3c(c(C)nn3-c3ccc(F)cc3)c2Cl)cc1	none
CN(C)/C=C/C=C/C=C/C(=O)c1ccc(C(=O)/C=C/C=C/C=C/N(C)C)cc1	MITF primary 84 | MITF inh conf 68 | AlphaScreen intf2 inactive
O=C(Cn1c(=S)[nH]c2ccccc2c1=O)N1CCN(C(=O)c2ccco2)CC1	none
O=S(=O)(c1ccc(F)cc1)N1CCN(Cc2cccc(Cl)c2)CC1	MITF primary 59.6 | MITF inh conf inactive | AlphaScreen intf2 inactive
COCCCNC(=O)CN(c1cc(Cl)ccc1C)S(C)(=O)=O	none
CCN1CCN(CCOc2cccc(Cl)c2Cl)CC1	MITF primary 71.5 | MITF inh conf inactive | AlphaScreen intf2 inactive
O=C(Cc1noc2ccccc12)N1CCN(c2ccc(-c3ccccn3)nn2)CC1	MITF primary 126 | MITF inh conf 112 | AlphaScreen intf2 101
Nc1n[nH]c(CC(=O)N(Cc2ccco2)C2(C(=O)Nc3ccccc3)CCCCC2)n1	MITF primary 66 | MITF inh conf 96 | AlphaScreen intf2 101
NCc1nc2ccc(Cc3ccc4nc(CN)[nH]c4c3)cc2[nH]1	MITF primary 105 | MITF inh conf 84 | AlphaScreen intf2 100
COc1ccc(C2CC(=O)C3=C(C2)NC(C)=C(C(=O)OCc2ccccc2)C3c2cc(OC)c(OC)c(OC)c2)cc1 (stereo not given)	none
CCc1ccc(CN2CCC(C(=O)N3CCCC3)CC2)cc1	MITF primary 58 | MITF inh conf inactive | AlphaScreen intf2 inactive
COc1ccc(CCn2c(C)cc(C(=O)CN3CCOCC3)c2C)cc1OC	none
O=C1NC(=Nc2ccccc2)S/C1=C/c1ccccc1	none
COc1ccc(C2C3(C#N)C(N)=NC(OC)(OC)C23C#N)cc1 (stereo not given)	MITF primary 74 | MITF inh conf inactive | AlphaScreen intf2 inactive
Fc1cc(F)c(F)c(SCCc2ccncc2)c1F	MITF primary 90 | MITF inh conf inactive | AlphaScreen intf2 inactive
CCOC(=O)c1c(/N=C/c2ccc3c(c2)OCO3)sc(C)c1C	none

Screening results deposited in PubChem by The Scripps Research Institute Molecular Screening Center.
